High-throughput results: PubChem BioAssay, National Center for Advancing Translational Sciences (NCATS)
Sfp inh = blocks B. subtilis Sfp PPTase activity. Q9F4F7. Biochemical Sfp PPTase activity, qHTS. Potency, µM, usual class: inhibitors. 310,000 compounds, 3.5% hits. AID 1490;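 further: the enzyme is Sfp with the accession as filed and its product quenches rhodamine fluorescence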
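Reaction rates are the 30-min fluorescence difference (ex 525, em 598 nm) in wells containing 15 nM Sfp, 5 uM rhodamine-CoA and 12.5 uM BHQ-2-YbbR at pH 7.6 with 10 mM MgCl2.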
JMJD2A Tudor inh = JMJD2A Tudor domain (human) inhibition | AlphaScreen JMJD2A-Tudor / H3K4me3 peptide binding | Potency, µM (doses to about 114 µM), hits mostly inhibitors | 390,000 compounds, 4.4% hits | AID 504339 | O75164; further: nearly all actives have a fitted effect of over 50% in size
HP1b binding inh = inhibitors of HP1-beta chromodomain binding to methylated histone tails. Potency, µM (highest dose often 114 µM), actives largely listed as inhibitors. P83916. 390,000 compounds, 0.56% hits. AlphaScreen HP1-beta / biotin-H3K9me3 peptide binding; further: nearly all actives have a fitted effect of over 70% in size
Target sequence (P83916 whole entry, looked up): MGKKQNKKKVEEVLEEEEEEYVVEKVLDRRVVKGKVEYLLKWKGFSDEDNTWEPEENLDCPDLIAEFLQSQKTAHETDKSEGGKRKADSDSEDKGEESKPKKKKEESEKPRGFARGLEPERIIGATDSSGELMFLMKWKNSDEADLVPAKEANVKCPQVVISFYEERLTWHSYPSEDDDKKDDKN
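HP1-beta protein (50 nM final) preincubated 30 min at room temperature with biotinylated H3(1-18)K9me3 peptide (50 nM) in PBS pH 7.4, 0.01% Tween-20, then compound added for 30 min. AlphaScreen streptavidin donor/nickel chelate acceptor beads (10 ug/mL final), 30 min dark, luminescence read.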
G9a inh = blocks human histone lysine methyltransferase G9a. G9a H3K9 monomethylation, AlphaScreen, 2 h. 350,000 compounds, 8.8% hits. Q96KQ7. Potency, µM (series often up to 102 µM), usual class: inhibitors; further: nearly all actives have a fitted effect of over 75% in size
Target sequence (Q96KQ7 913-1193 limits assumed): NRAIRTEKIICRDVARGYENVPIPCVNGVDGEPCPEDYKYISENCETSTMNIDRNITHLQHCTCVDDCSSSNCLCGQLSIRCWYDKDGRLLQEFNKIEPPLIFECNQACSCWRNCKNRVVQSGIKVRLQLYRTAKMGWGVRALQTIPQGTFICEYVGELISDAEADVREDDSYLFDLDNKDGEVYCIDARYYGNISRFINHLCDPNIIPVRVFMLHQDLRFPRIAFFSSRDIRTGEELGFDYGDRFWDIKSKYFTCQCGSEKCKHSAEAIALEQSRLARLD
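G9a (20 nM) preincubated 15 min RT with compounds, then 500 nM biotinylated H3K9 peptide and 20 uM SAM added; 2 h RT reaction. Monomethyl-H3K9 product detected by AlphaScreen with anti-H3K9me1 antibody, streptavidin donor and anti-rabbit IgG acceptor beads.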
BAZ2B inh = BAZ2B (human) inhibition; AlphaScreen BAZ2B-H3K14Ac peptide displacement; Potency, µM (highest dose often 114 µM), usual class: inhibitors; 360,000 compounds, 4.4% hits; AID 504333; further: nearly all actives have a fitted effect of over 60% in size
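In this displacement format the biotinylated H3(5-23) peptide acetylated at Lys14 serves as ligand at 50 nM, with BAZ2B at 50 nM in PBS pH 7.4 containing 0.01% Tween-20. Donor and acceptor beads are 10 ug/mL final.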
A number is an active result; - = inactive; ? = inconclusive; . = no result given; ! = repeats disagree; [ ] = remark or other dose. Most compounds without a hit are left out; they make up all but 12% or so of the library. The call rests on the fitted dose curve; in most records, active means well fitted curve in the direction sought with a large enough effect; inconclusive means small, poorly fitted or top-dose-only effect, or another doubt; inactive means no such curve, though single readings can be large; an effect the other way counts as inactive or inconclusive.

SMILES	Sfp inh	JMJD2A Tudor inh	HP1b binding inh	G9a inh	BAZ2B inh
CC1CCC(NC(=O)C2CCN(S(=O)(=O)c3ccc4nc5c(c(C(=O)O)c4c3)CC(C)CC5)CC2)CC1 (centres undefined)	-	-	-	50µM	-
CCOC(=O)N1CCN(C(=O)CNC(=O)c2ccc(Br)o2)CC1	-	-	-	-	-
CC1=C(C(=O)Nc2cccnc2)C(c2ccccc2)n2nc(SCc3ccccc3F)nc2N1 (centres undefined)	.	-	-	-	-
COc1ccccc1N=C1SCC(=O)N1c1ccccc1OC	4.47µM	-	?	28.2µM	-
O=C(CN1C(=O)/C(=C/c2ccco2)SC1=S)Nc1ccc(O)c(C(=O)O)c1	50µM	?	-	25µM	45µM
COC(=O)c1ccccc1NC(=S)N(C)C	-	-	-	-	-
CCN(CC)S(=O)(=O)c1ccc2oc(Nc3ccc(OC)cc3OC)nc2c1	-	-	-	-	?
COc1ccc(C2C(C(=O)Nc3cc(C)on3)c3ccccc3C(=O)N2C)cc1 (centres undefined)	-	-	?	?	-
O=C(NCc1ccccc1Cl)c1cc2c(s1)CS(=O)(=O)C2	-	-	-	-	-
CC(C)OC(=O)c1nn2c(C(F)(F)F)cc(-c3ccc(Br)o3)nc2c1Br	-	-	-	35µM	-
O=c1c2cc(Br)ccc2[nH]c(=S)n1Cc1cccnc1	-	-	-	-	-
COc1cccc(NC(=O)CNC(=O)c2ccc([N+](=O)[O-])cc2)c1	-	-	-	-	-
Cc1nc2ccc(C(=O)O)cc2c2c1CC(C)S2 (centres undefined)	-	?	-	?	70.8µM
COc1ccc2c(c1)O[C@H](c1ccc3c(c1)OCO3)[C@@H](OC(=O)NCc1ccco1)C2=O	89µM	.	.	.	.
CC(=O)Nc1cccc(NC(=O)c2ccc3[nH]c(C)c(C)c3c2)c1	-	-	?	-	-
CCOc1ccc(NC2c3ccccc3C(=O)N2Cc2ccc3c(c2)OCO3)cc1 (centres undefined)	-	45µM	?	35µM	16µM
COc1cc2c(cc1OC)CN(Cc1ccc(F)cc1)CC2	-	3.16µM	-	?	50.1µM
Cc1ccc(-n2nnnc2SCC(=O)N2Cc3ccccc3CC2C(=O)O)cc1 (centres undefined)	-	-	-	45µM	-
CCN(CC)CCNC(=O)c1ccc(NC(=O)c2ccc(S(=O)(=O)N3CCCCCC3)cc2)cc1	.	-	-	-[2.33 µM]	-
COc1ccc(C2C(C(=O)c3cccs3)=C(O)C(=O)N2c2nnc(C)s2)cc1OC (centres undefined)	56.2µM	79.4µM	-	?	50.1µM
COc1ccc(C(c2nnnn2Cc2ccccc2)N2CCN(c3nc4ccccc4s3)CC2)cc1 (centres undefined)	-	-	-	?	-
C/C(CCN1CCCCc2nc(C)c(C)cc21)=N\OC[C@@H](O)[C@@H]1O[C@@H]2OC(C)(C)O[C@@H]2[C@H]1O	-	.	.	.	.
Cc1cc(C)c(C(=O)CSc2n[nH]c(-c3ccncc3)n2)c(C)c1	-	-	-	.	-
Cn1c(=O)c2c(nc(CN3CCc4ccccc4C3)n2Cc2cccc(Cl)c2)n(C)c1=O	-	-	-	8.9µM	-
CCN(CC)S(=O)(=O)c1cc(NC(=O)c2ccccc2OCc2c(C)noc2C)ccc1C	.	89µM	-	.	.
SMILES	Sfp inh	JMJD2A Tudor inh	HP1b binding inh	G9a inh	BAZ2B inh
CCC(CC)N1CCN(Cc2nc3ccc([N+](=O)[O-])cc3c(=O)n2-c2ccccc2F)CC1	-	-	-	-	-
CN(C)C(=O)c1ccc(-c2nc(N3CCOCC3)c3ccccc3n2)cc1	-	.	.	-[0.501 µM]	.
O=C(N1CCOCC1)N1CCN(c2nc(-c3ccccc3)cs2)CC1	?	-	-	44.7µM	?
CC(=O)Nc1ccc2nc(-c3cccn3C)[nH]c2c1	-	-	-	-[0.501 µM]	-
COc1ccc(OC)c(C2C(C(C)=O)=C(O)C(=O)N2CCc2ccc(OC)c(OC)c2)c1 (centres undefined)	-	-	-	?	-
Cc1ccc(C)c(-n2c(C)cc(/C=N/NC(=O)c3c(C)nc4cc(C)ccn34)c2C)c1	-	40µM	-	?	-
O=C(Nc1nccs1)c1nc[nH]c1C(=O)N1CCN(c2ccccc2)CC1	.	31.6µM	-	.	.
c1ccc(CSc2ncccn2)cc1	-	-	-	25µM	-
Cc1[nH]nc(SCC(=O)N2CCC(C)CC2)c1[N+](=O)[O-]	89.1µM	-	-	?	-
Cc1ccc(C(=O)CCC(=O)OCC(=O)Nc2nnc(-c3ccccc3)o2)cc1	.	-	-	-	?
Cc1ccc(S(=O)(=O)Nc2ccccc2F)cc1C(=O)N1CCN(c2ccccc2O)CC1	.	-	-	-[12.7 µM]	-
CCc1ccc(CN(C)CC(O)COc2cccc3ccccc23)cc1 (centres undefined)	?	2.5µM	?	22µM	-
